ClpP mod: qHTS Assay for Activators of ClpP. purified B. subtilis ClpP, FRET peptide cleavage, 20 min. Potency, µM (titrated, usually from 57.5 µM), for the others: at the top dose activity change, negative = active. 340,000 tested, 1.9% active. AID 651965, 2013; active means well fitted falling curve with a large enough effect; inconclusive means small, poorly fitted or top-dose-only effect; inactive means no such curve, though single readings can be large or run the other way; further: the source files actives as falling curves though it sought activators and does not explain the sign; nearly all actives have a fitted effect of over 65% in size
Target sequence (P80244 whole entry, looked up): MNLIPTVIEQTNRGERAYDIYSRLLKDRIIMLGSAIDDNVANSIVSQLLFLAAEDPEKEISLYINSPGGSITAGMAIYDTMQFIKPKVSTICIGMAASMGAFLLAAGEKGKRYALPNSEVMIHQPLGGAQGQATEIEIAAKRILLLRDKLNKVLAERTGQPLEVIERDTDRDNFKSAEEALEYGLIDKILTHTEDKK
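FRET quenching reversal measured ClpP activation: 10 microg/mL B. subtilis ClpP at pH 8 with the FRET-FV decapeptide, read at 430 nm after 320 nm excitation. The 20-min minus 0-min signal was scaled between DMSO/no-enzyme wells and ADEP (5.8 microM final).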
DT40 TDP1 CPT: growth inhibition of DT40 Tdp1-/-;hTDP1 cells with camptothecin (screen for TDP1 inhibitors) | chicken DT40 Tdp1-/-;hTDP1 cells + 20 nM CPT, ATP luminescence, 48 h | Potency, µM (top dose mostly 46.2 µM), for the others: at the top dose activity change, negative = growth inhibition, most hits filed as inhibitors | AID 686979 | 420,000 tested, 12% active; further: on the % scale 0 is the no-effect control and ±100 the full control effect; nearly all actives have a fitted effect of over 55% in size
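Cell growth measured by CellTiter-Glo luminescence after a minimum 48 h, 37 C compound exposure with 20 nM CPT in Tdp1-knockout DT40 cells stably expressing hTDP1, seeded 400/well; qHTS titration format.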
DT40 TDP1 no CPT: qHTS for Inhibitors of human tyrosyl-DNA phosphodiesterase 1 (TDP1): qHTS in cells in absence of CPT; 420,000 tested, 15% active; DT40 Tdp1-/- hTDP1 cells, no CPT, ATP luminescence, 48 h; AID 686978, 2013; Potency, µM (titrated, usually from 46.2 µM), for inactives: top-dose activity change, negative = growth inhibition, usual class: inhibitors; further: on the % scale 0 is the no-effect control and ±100 the full control effect; nearly all actives have a fitted effect of over 55% in size
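Growth of hTDP1-complemented DT40 Tdp1-knockout cells is measured by ATP luminescence after at least 48 hr compound exposure at 37 °C, with DMSO substituting for the 20 nM CPT used in the parallel screen.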
TDP1 inh: TDP1 (human) enzyme inhibition; recombinant TDP1, AlphaScreen DNA substrate cleavage; Q9NUW8; 350,000 tested, 0.28% active; Potency, µM (top dose mostly 130 µM), without a hit: at the top dose activity change, negative = inhibition, actives largely listed as inhibitors; further: on the % scale 0 is the no-effect control and ±100 the full control effect; nearly all actives have a fitted effect of over 40% in size
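E. coli-derived human Tdp1, 1 nM final. Cpd preinc 15 min RT; substrate 15 nM final, 5 min RT; AS bead mix 10 ug/ml final, 10 min RT. Signal loss = tyrosine-FITC cleavage. No-enzyme wells = max signal.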
The depositor's hits bear a star; [ ] = remark or other dose. An excerpt weighted towards active compounds, which were near 17% of everything screened. Unless noted, the call rests on the fitted dose curve; in most records, active means well fitted curve in the direction sought with a large enough effect; inconclusive means small, poorly fitted or top-dose-only effect, or another doubt; inactive means no such curve, though single readings can be large; an effect the other way counts as inactive or inconclusive. Potency means the concentration at half of the fitted maximal effect.

How did CCOc1ccc(S(=O)(=O)Nc2ccc3c(c2)N(C(C)=O)CCC3)cc1 do in these assays?
ClpP mod: -9%; DT40 TDP1 CPT: inconclusive; DT40 TDP1 no CPT: 18µM*; TDP1 inh: 1%

What do the screens show for `Cc1ccc(C)c(N2CCN(C(=O)CCc3c(C)nn(-c4ccc(N5CCCC5)nn4)c3C)CC2)c1`?
ClpP mod: -5%; DT40 TDP1 CPT: inconclusive; DT40 TDP1 no CPT: inconclusive; TDP1 inh: 10%

What do the screens show for `COC(=O)c1ccc(CSc2ccc3nnc(-c4cccc(F)c4)n3n2)o1`?
ClpP mod: inconclusive; DT40 TDP1 CPT: -82%; DT40 TDP1 no CPT: 7.3µM*; TDP1 inh: 0%

Results for COc1ccccc1C1NC(=O)NC(C)=C1C(=O)OCC1CCCCC1 (centres undefined) ?
ClpP mod: -2%; DT40 TDP1 CPT: -26%; DT40 TDP1 no CPT: inconclusive

Results for COc1cccc(N2C(=O)C(CC(=O)Nc3ccc(Cl)cc3)N(Cc3ccc4c(c3)OCO4)C2=O)c1 (centres undefined) ?
ClpP mod: 0%; DT40 TDP1 CPT: inconclusive; DT40 TDP1 no CPT: inconclusive; TDP1 inh: 4%

Results for CC(=O)c1ccc(OCCCN2CCCCC2)cc1 ?
ClpP mod: 3%; DT40 TDP1 CPT: -6%; DT40 TDP1 no CPT: -2%; TDP1 inh: -3%

How did COc1cc(=O)n2c(c1C(=O)NC(C)c1ccco1)CCN(Cc1cc(C)ccc1C)CC2 (centres undefined) do in these assays?
DT40 TDP1 CPT: -5%[9.04 µM]; DT40 TDP1 no CPT: -17%

What do the screens show for `CCC(C)[C@H](NC(=O)N1CCN(c2cccc(C(F)(F)F)c2)CC1)C(=O)OC` (some centres undefined)?
ClpP mod: -2%; DT40 TDP1 CPT: 15µM*; DT40 TDP1 no CPT: 21µM*; TDP1 inh: 8%

What do the screens show for `COC(=O)c1ccccc1-c1ccc(/C=C2\C(=O)N(c3ccccc3)N=C2c2ccccc2)o1`?
ClpP mod: 3%; DT40 TDP1 CPT: -20%; DT40 TDP1 no CPT: inconclusive; TDP1 inh: 10%

Results for CNc1nc(-c2ccc3c(c2)CCN3C(=O)CC(C)(C)C)c(C)s1 ?
ClpP mod: -3%; DT40 TDP1 CPT: inconclusive; DT40 TDP1 no CPT: inconclusive; TDP1 inh: 3%

Results for O=C(NCc1ccco1)C1CCN(c2ccc(S(=O)(=O)N3CCOCC3)cc2[N+](=O)[O-])CC1 ?
DT40 TDP1 CPT: inconclusive; DT40 TDP1 no CPT: 23µM*; TDP1 inh: 0%

Results for O=CNc1cc(-c2ccccc2)cn2c(-c3ccc(F)c(Cl)c3)cnc12 ?
ClpP mod: -28%; DT40 TDP1 CPT: 23µM*; DT40 TDP1 no CPT: 23µM*

Results for IC(I)I ?
DT40 TDP1 CPT: 10%; DT40 TDP1 no CPT: inconclusive

What do the screens show for `COc1ccc(C(=O)Nc2nc(CC(=O)NCCc3cccc(OC)c3)cs2)cc1`?
ClpP mod: 0%; DT40 TDP1 CPT: inconclusive; DT40 TDP1 no CPT: 15µM*; TDP1 inh: -3%

Results for O=c1[nH]ncn1-c1ccc(Br)cc1 ?
DT40 TDP1 CPT: -2%; DT40 TDP1 no CPT: 8%; TDP1 inh: 5%

How did Cc1ccc(C2c3c(-c4ccccc4O)n[nH]c3C(=O)N2CCc2ccccc2)cc1 (centres undefined) do in these assays?
ClpP mod: -5%; DT40 TDP1 CPT: inconclusive; DT40 TDP1 no CPT: -106%; TDP1 inh: 6%

How did C[C@]12CCC(=O)C=C1CC[C@@H]1[C@H]2[C@@H](O)C[C@@]2(C)[C@H]1CC[C@]2(O)C(=O)CO do in these assays?
TDP1 inh: 4%

Results for COc1cc(NC(=O)Cn2ccc3ccccc3c2=O)cc(OC)c1OC ?
ClpP mod: -16%; DT40 TDP1 CPT: -21%; DT40 TDP1 no CPT: -8%; TDP1 inh: 1%

What do the screens show for `CCOC(=O)c1sc(NC(=O)CN2C(=O)NC3(CCC(C)CC3)C2=O)c(C(=O)OCC)c1C` (centres undefined)?
ClpP mod: -1%; DT40 TDP1 CPT: -56%; DT40 TDP1 no CPT: -58%; TDP1 inh: 0%

How did Oc1ccc(C[C@@H]2CNCCN2CCC23CC4CC(CC(C4)C2)C3)cc1 do in these assays?
ClpP mod: 0%; DT40 TDP1 CPT: 16µM*; DT40 TDP1 no CPT: 13µM*

How did Cc1cc(C)nc(-n2nc(C)cc2NC(=O)CN2CCCC2)n1 do in these assays?
ClpP mod: -1%; DT40 TDP1 CPT: -2%; DT40 TDP1 no CPT: -4%; TDP1 inh: 0%

What do the screens show for `CC(C)(C)c1ccc(C(=O)c2c[nH]c(C(=O)NCCCN3CCOCC3)c2)cc1`?
ClpP mod: 0%; DT40 TDP1 CPT: inconclusive; DT40 TDP1 no CPT: 18µM*; TDP1 inh: 1%

Results for CCOC(=O)c1ccc(NC(=O)Cn2cnc3sc(C(=O)OCC)c(C)c3c2=O)cc1 ?
ClpP mod: -4%; DT40 TDP1 CPT: -27%; DT40 TDP1 no CPT: -10%; TDP1 inh: -1%

Results for COc1ccc(Nc2nc(N3CCN(S(=O)(=O)N(C)C)CC3)nc3ccccc23)cc1 ?
ClpP mod: -6%; DT40 TDP1 CPT: 12µM*; DT40 TDP1 no CPT: 8.2µM*

What do the screens show for `COCCNC(=S)N/N=C(\C)c1ccc(Cl)c(Cl)c1Cl`?
DT40 TDP1 CPT: 4.1µM*; DT40 TDP1 no CPT: 4.6µM*; TDP1 inh: 5%

How did O=C(O)c1ccccc1OC1=NS(=O)(=O)c2ccccc21 do in these assays?
TDP1 inh: 2%

Results for CCNC(=O)C1(C)CCCN(Cc2ccc3ccccc3c2Br)C1 (centres undefined) ?
ClpP mod: 0%; DT40 TDP1 CPT: inconclusive; DT40 TDP1 no CPT: 18µM*

What do the screens show for `CCCCNCC`?
TDP1 inh: 15%

What do the screens show for `COc1ccc(-c2cn3cc(Br)cnc3n2)cc1`?
DT40 TDP1 CPT: 26µM*; DT40 TDP1 no CPT: inconclusive; TDP1 inh: 0%

Results for CCn1c(=O)cc(OCC(=O)N(C)c2cc(Cl)ccc2C)c2ccccc21 ?
ClpP mod: -23%; DT40 TDP1 CPT: 21µM*; DT40 TDP1 no CPT: 23µM*; TDP1 inh: -3%

Results for O=P(c1ccccc1)(c1ccccc1)c1cnc2ccccn12 ?
TDP1 inh: 2%

Results for CC1CN(c2c(F)c(N)c3c(=O)c(C(=O)O)cn(C4CC4)c3c2F)CC(C)N1 (centres undefined) ?
TDP1 inh: -9%
